# Laboratory results published in PubChem BioAssay AID912 (National Center for Advancing Translational Sciences (NCATS), 2007).
# Values joined by “and” are separate entries in the source; they are usually repeats but may differ in a detail not shown here. Equal values may be shown once. The whole screen tested about 70,000 compounds, of which about 470 (0.67%) were called active. Where a call stands in place of a potency, no number is given. Not shown: some 18% with an inconclusive outcome. This excerpt belongs to a sample that is enriched for actives. Unmarked numbers belong to inactive results. The call rests on the fitted dose curve.
# Test: qHTS Assay for Anthrax Lethal Toxin Internalization; further: nearly all actives have a fitted effect of over 50% in size
# Conditions: Cells, FRET ratio (460/530); series mostly up to 40 µM
# Potency means the concentration at half of the fitted maximal effect.
Compound,"activity change, negative = inhibition",Potency
Cc1cc(C)cc(C#CC2C=CC(Oc3ccc(C4CCCC4)cc3)C(CO)O2)c1 (centres undefined),-16.6% [at 8 µM],
CCn1c(CNC(=O)c2ccc(OC)c(OC)c2)nnc1SCC(=O)Nc1ccccc1,inactive,
Cc1ccccc1OCC(=O)Nc1ccc(N2CCN(C(=O)C(C)C)CC2)c(Cl)c1,,12.6 µM (active)
O=S(=O)(O)c1ccc(O)c2ncccc12.O=S(=O)(O)c1ccc(O)c2ncccc12.[Zn],-0.63% [at 8 µM],
Cn1c2c(c(=O)n(C)c1=O)C1c3ccccc3OCC1C(C)(C)O2 (centres undefined),inactive,
C[C@@H]1C[C@H]2[C@@H]3C[C@H](F)C4=CC(=O)C=C[C@@]4(C)[C@]3(F)[C@H](O)C[C@]2(C)[C@@]1(O)C(=O)CO,2.5% [at 3.58 µM],
COc1ccccc1N1CCN(C[C@@H]2CN3C(=O)N(C)c4ccccc4C3=N2)CC1,inactive,
c1ccc2nc(C3=NCCN3)cnc2c1,inactive,
CCCCCCN(C(=O)CCCCCN1C(=O)NC(c2ccc(C(F)(F)F)cc2)C(C(=O)OCc2ccccc2)=C1C)C(C(=O)NCCCC)c1ccc(OCC(=O)OC)c(C(=O)OC)c1 (centres undefined),inactive,
NS(=O)(=O)c1cc(C(=O)O)c(Cl)c([N+](=O)[O-])c1Cl,-7.65% [at 8 µM],
COc1ccc(C(=O)N2CCC3(CCCN(C(c4ccccc4)c4ccccc4)C3)CC2)cc1,inactive,
Cc1cc(C)c2nc3c(c([C@H](O)[C@@H]4CCCCN4)c2c1)CC/C3=C/c1ccc(Cl)cc1,-12.7% [at 8 µM],
CC(=O)N1CCC2(CCCN(Cc3ccc(C#N)cc3)C2)CC1,inactive,
CCC(Sc1nncn1C)C(=O)Nc1nnc(-c2ccc(Cl)cc2)s1 (centres undefined),inactive,
NCC[Se][Se]CCN,,0.0794 µM (active)
C[C@]1(C(=O)NCCc2c[nH]c3ccccc23)C=C[C@@H](Cc2ccccc2)N1C(=O)c1ccccc1,inactive,
CCC[C@@H]1C[C@@]1(CCC)C(NS(=O)(=O)c1cccc2cccnc12)c1ccc(Cl)cc1 (some centres undefined),inactive,
CC(C)CN1CCc2nc(-c3ccccc3)c3c(c2C1)COC(C)C3 (centres undefined),-16% [at 8 µM],
COc1ccc(N2C(=O)c3cccc4cccc(c34)C2=O)nn1,,7.94 µM (active)
CCN1CCCC1CNC(=O)c1cc2c(=O)n(C)c3ccccc3c2n1C (centres undefined),,10 µM (active)
Cn1c(=O)c(C(=O)Nc2ncccn2)c(O)c2ccccc21,inactive,
Cc1ccnc(-n2sc3ccccc3c2=O)n1,,0.316 µM (active)
C=CCOC(=O)COCCC(C)C,inactive,
CO[C@H]1COC(=O)[C@@H](OCc2ccccc2)/C=C\[C@H](C)[C@@H](OC)COC(=O)[C@H](OCc2ccccc2)/C=C\[C@@H]1C,-4.42% [at 8 µM],
O=C(O)c1nccnc1C(=O)Nc1ccc(Br)cn1,inactive,
COc1ccc(Br)c2c1C[C@H](C(=O)O)CC2,-10.3% [at 8 µM],
C[C@@H](c1ccccc1)N1C(=O)[C@H]2[C@H]3[C@H](O)[C@H](O)C/C(=N/OC[C@@H](O)COCc4ccco4)[C@@H]3CC[C@@H]2C1=O,0.141% [at 8 µM],

Compound,"activity change, negative = inhibition",Potency
Cc1nc2ccccc2c(=O)n1CCCn1ccnc1,inactive,
COC(=O)CCCCCN1C(=O)NC(c2ccc(-c3ccccc3)cc2)C(C(=O)OCc2ccccc2)=C1C (centres undefined),inactive,
CCCCC(CC)CN (centres undefined),inactive,
CCCCCCOC(=O)NCC(O)c1ccccc1 (centres undefined),inactive,
C=CCOC(=O)C(C(C)=O)C(NC(=O)OC)c1ccccc1 (centres undefined),-6.02% [at 8 µM],
CC(C)CC1(C(=O)NCc2ccccn2)C=CCN1C(=O)c1ccccc1 (centres undefined),inactive,
CC(=O)N1[C@H](C)C=C[C@]1(Cc1ccccc1)C(=O)NCc1ccccn1,inactive,
O=P(c1cccs1)(c1cccs1)c1cccs1,inactive,
COC(=O)C1=C(C)N(Cc2ccccc2)C2=C3C(=O)N(c4ccccc4)C(=O)C3[C@@](O)(C(=O)OC)C(=O)N2C1c1ccccc1 (some centres undefined),-8.4% [at 8 µM] and -8.22% [at 8 µM],
O=NO,inactive,
CNC(=O)C1(C)C=CC2(CCCCC2)N1C(C)=O (centres undefined),inactive,
CC(C)(O)/C=C\C(=O)[C@](C)(O)[C@H]1[C@H](O)C[C@]2(C)[C@@H]3CC=C4[C@@H](C=C(O)C(=O)C4(C)C)[C@]3(C)C(=O)C[C@@]12C,,0.0316 µM (active)
CC(C)CO,inactive,
CCCCCCCCCCCC(=O)O[C@H](CC(=O)O)C[N+](C)(C)C,inactive,
CCCOC(=O)Nc1ccccc1C(N)=O,inactive,
O=C(COc1ccccc1Cl)Nn1cnnc1,inactive,
CCOC(=O)N/N=C1/C[C@@H](O)[C@@H](O)[C@@H]2[C@@H]3C(=O)N(CC)C(=O)[C@H]3CC[C@H]12,4.77% [at 8 µM],
CCCNC(=O)OC[C@@H]1O[C@H](c2ccccc2)C=C[C@@H]1Oc1ccc(OC)cc1,-2.83% [at 8 µM],
Cc1ncc(CC(=O)n2cc(C(=O)c3cc(Cl)ccc3O)cn2)s1,inactive,
C[C@@H]1/C=C\CC(=O)OC[C@H]2O[C@@H](C=C[C@@H]2O)[C@H](C)/C=C\CC(=O)OC[C@H]2O[C@H]1C=C[C@@H]2O,0.461% [at 0.32 µM],
Nc1cc(OC(=O)c2ccccc2Br)nn1S(=O)(=O)c1ccccc1,,10 µM (active)
C/C=C/C=C/C(=O)O,inactive,
CC(C)(C)c1ccc(OC2C=CC(C#Cc3ccccc3)OC2CO)cc1 (centres undefined),-3.38% [at 8 µM],
COc1ccc(N)c(OC)c1,inactive,
CC(Cc1ccccc1)C(=O)N(C)Cc1ccccc1 (centres undefined),inactive,
Cc1c2c(nc3ccccc13)-c1cccc(=O)n1C2,inactive,
CCOC(=O)N1CCC(NC(=O)COc2cc(=O)n(C)c3ccccc23)CC1,inactive,
